# Compound activity: PubChem, several laboratories
# Most compounds without a hit are left out; they make up all but 2.8% or so of the library.
# Peg3 promoter = reduces Peg3 promoter-driven luciferase expression in HeLa | actives 1.7% (n = 360,000) | HeLa PEG-Prom luciferase reporter, luminescence, overnight | AID 588405 | inhibition, % at 20 µM;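 active = inhibition of at least 50% at 20 µM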
# Beta2AR agonist = human beta-2 adrenergic receptor agonism by FAP; response, % (test concentration not listed); actives 0.43% (n = 340,000); AID 504454; P07550; Am2.2-beta2AR cells, FAP receptor internalization, flow cytometry;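 active = response above a set limit, near 3 SD of response in nonfluorescent compounds, cut at about 42% in these data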
# Target sequence (P07550 whole entry, looked up): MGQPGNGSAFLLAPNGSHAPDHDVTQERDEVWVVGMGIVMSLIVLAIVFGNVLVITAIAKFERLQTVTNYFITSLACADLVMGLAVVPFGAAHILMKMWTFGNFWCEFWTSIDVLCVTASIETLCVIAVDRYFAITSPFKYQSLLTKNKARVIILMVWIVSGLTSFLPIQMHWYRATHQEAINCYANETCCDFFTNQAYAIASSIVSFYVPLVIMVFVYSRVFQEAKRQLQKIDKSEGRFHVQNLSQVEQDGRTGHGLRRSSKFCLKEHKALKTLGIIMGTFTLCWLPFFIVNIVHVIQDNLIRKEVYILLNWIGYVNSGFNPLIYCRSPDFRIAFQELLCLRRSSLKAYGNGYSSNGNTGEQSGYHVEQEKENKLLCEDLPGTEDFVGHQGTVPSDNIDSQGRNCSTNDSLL
# HIF-2a inh = blocks HIF-2a reporter activity | actives 0.72% (n = 360,000) | inhibition, % at 18.8 µM | AID 624352 | 786-0 RCC cells HIF-2a reporter, luciferase luminescence, overnight;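 active = inhibition of the luminescence signal of 40% or more relative to plate controls, in a single-dose primary screen at 18.75 µM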
# CF NFkB block = blocks PAF-induced NF-kB reporter in cystic fibrosis cells. KKLEB NF-kB-GFP reporter, GFP fluorescence overnight. inhibition, % at 5 µM. actives 0.86% (n = 360,000). AID 588850;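 active = at least 50% inhibition at 5 µM, scaled per plate between neutral and stimulator controls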;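 also: PAF is a Pseudomonas aeruginosa culture filtrate used as stimulus; plate controls were PAF-stimulated DMSO wells for no effect and unstimulated DMSO wells for full effect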
# KKLEB cytotox = CF airway cell cytotoxicity counter-screen. KKLEB CF airway cells viability, ATPlite luminescence, overnight; active compounds read low; cells stimulated with P. aeruginosa culture filtrate. activity change (cytotoxicity), % at 5 µM. actives 0.36% (n = 360,000). AID 602141;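 active = corrected activity change at or below -50% at 5 µM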
# MITF TRPM1 inh = MITF TRPM1 promoter inhibition in SK-MEL-5 cells | SK-MEL-5 TRPM1 promoter luciferase, 24 h | inhibition, % at 12.5 µM | actives 0.83% (n = 330,000) | AID 488899;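 active = mean inhibition across replicates of 60% or more, whatever share of single replicates reaches that level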
# Numbers without * were called inactive; ? = inconclusive; / = no result shown; ! = a repeat was not active.
SMILES,Peg3 promoter,Beta2AR agonist,HIF-2a inh,CF NFkB block,KKLEB cytotox,MITF TRPM1 inh
O=C(Nc1ccc(OCC(F)(F)C(F)F)c(C(F)(F)F)c1)c1ccc(Cl)cc1,25,4,-13,42,-40,68*
CCCC(=O)NC(c1ccc(OC)c(OC)c1)c1cc(Cl)c2cccnc2c1O (stereo unspecified),48,3,6,-2,-5,?
CCCC(=O)N1CCCC1(C)C(=O)Nc1ccc(OC(F)F)cc1 (stereo unspecified),14,/,3,-9,7,/
O=Nc1c(O)c2ccccc2c2ccccc12,96*,-6,24,89*,-88*,97*
COc1ccc(-c2[nH]ncc2-c2nc(C)cs2)c(O)c1,25,-9,19,16,-9,0
O=C1Nc2ccccc2/C1=C\C(=O)c1ccccc1,65*,20,12,17,-14,10
CCCCCCCc1ccc(-c2ccc(O)cc2)nc1,-251,4,-213,1,4,-41
Cc1cc2c(cc(C(=O)OCC(=O)NC3CCCCC3)n2C)o1,-152,-11,-213,-35,27,-38
COCCN(C(=O)CCC(=O)Nc1cc(C)on1)C(C(=O)NC1CCCC1)c1ccccc1C (stereo unspecified),-1,3,9,-2,-2,14
S=c1[nH]nc(C2CCCCC2)n1/N=C/c1ccncc1,2,2,11,85*,-12,-3
Cc1ccccc1C(=O)N1CCC[C@H]1C(=O)N1CCC[C@H]1C(=O)NCc1ccccn1,/,/,6,/,/,/
O=c1c2ccc(Cl)cc2nc(-c2cccc(C(F)(F)F)c2)n1O,52*,2,26,7,-5,47
COc1ccc2sc(-c3ccc(SC)cc3)c(-c3ccc(O)cc3)c2c1,32,53*,25,18,-6,7
Cc1ccc(NC(=O)CSc2nnnn2-c2ccc3c(c2)OCO3)cc1C,33,-4,13,65*,-54*,12
Cc1cc(C)c(S(=O)(=O)/N=C2\C=C(Nc3ccc(C(=O)O)cc3)C(=O)c3ccccc32)c(C)c1,103*,14,-14,91*,-63*,78*
Cc1ccc(C)c(NC(=O)C(Sc2nc3ccccc3c(=O)n2CC(C)C)c2ccccc2)c1 (stereo unspecified),57*,12,-6,105*,-93*,8
CCNC(=S)N/N=C(\C)c1ccc(Cl)s1,-18,-7,-12,-3,4,3
Cc1ccc(-n2c(C)cc(C(=O)COc3cccnc3[N+](=O)[O-])c2C)cc1,36,-8,59*,-2,-22,43
COc1cc(/C=C2\COC/C(=C\c3cc(OC)c(OC)c(OC)c3)C2=O)cc(OC)c1OC,105*,43*,93*,93*,-67*,92*
CC(C)c1nc(Cl)c(C#N)c2c1CCC2,-13,2,1,34,-4,-8
COc1cc(O)c(C(=O)/C=C/c2ccccc2)c(OC)c1,61*,3,-41,14,-8,/
C[C@@H]1CN([C@H](C)CO)C(=O)CCCn2nncc2CO[C@H]1CN(C)S(=O)(=O)c1ccc(F)cc1,-2,/,2,11,-8,/
COc1cc(/C=C2\CC/C(=C\c3cc(OC)c(O)c(OC)c3)C2=O)cc(OC)c1O,105*,12,-30,62*,-44,68*
CCN(CC)C(=O)c1cc(S(=O)(=O)N2CCCCC2)c[nH]1,10,-2,12,17,-10,/
ClCc1nc2ccccc2n1Cc1ccccc1,107*,-318,21,11,0,53
SMILES,Peg3 promoter,Beta2AR agonist,HIF-2a inh,CF NFkB block,KKLEB cytotox,MITF TRPM1 inh
COc1ccccc1C(=O)NC(=Nc1nc2ccccc2o1)NC(=O)c1ccccc1OC,86*!,-5,-11,-56,0,15
O=c1ccc2cc3c4c(c2o1)CCCN4CCC3,15,15,5,-18,3,-6
O=C1NC[C@H](Cc2ccccc2)N(C[C@@H]2CCCN2C[C@H](Cc2ccc(O)cc2)N2C[C@H](Cc3ccccc3)N(CCc3ccccc3)C(=O)C2=O)C1=O,/,/,1,/,/,/
Cc1ccc(-c2cn(-c3ccccc3)c3[n+]2CCCS3)cc1,15,3,17,-15,4,43
CN1CCN(c2ccc(NC(=O)COc3ccccc3[N+](=O)[O-])cc2)CC1,11,-21,-13,-3,-2,7
c1ccc(NN=C(c2ccccc2)c2cccs2)cc1,-11,/,-23,-22,-3,/
CCCCSc1nc(C)cc(SCC(=O)N/N=C/c2cccc(OC)c2O)n1,53*,-2,19,10,0,50
CCCCC(O)(c1ccc(F)cc1)C(CN1CCOCC1)c1ccc(Cl)cc1 (stereo unspecified),27,2,24,7,-2,4
Cc1ccsc1-c1nc(C(N)=O)c2[nH]c(=O)n(-c3ccc(Cl)cc3)c2n1,76*,16,10,44,-45,4
CCOC(=O)C1=CCC2C(=O)N(CC)C(=O)C12 (stereo unspecified),-18,/,12,-3,5,/
COC(=O)C1=C(C)N(Cc2ccccc2)C(=NCc2ccccc2)N[C@H]1c1cccc(F)c1,101*,28,6,29,-15,51
COc1ccccc1C(=O)C1CCCN(C(=O)c2ccc(Cl)cc2)C1 (stereo unspecified),8,/,-13,-2,-4,/
C=CCn1c(C2CC2)n[nH]c1=S,-4,3,9,-30,10,0
CCN1C(=O)C(C)C=C(C)C=C1C (stereo unspecified),-3,/,8,16,3,/
CCCCCCc1cc2cc(C(=O)Nc3cccc(OC)c3)c(=O)oc2cc1O,30,23,8,66*,-63*,35
Cc1cc(C)nc(N/N=C/c2ccccc2OCc2ccc([N+](=O)[O-])cc2)n1,-62,97*,-55,1,-15,-33
CN(C)CCCNC(=O)C[C@H]1C[C@H](C(=O)N2CCOCC2)[C@@]2(CCC3CCCC3)c3[nH]c4cc(-c5ccco5)ccc4c3CCN2C1=O,95*,63*,-9,26,-3,-3
CCc1ccc([C@@H]2CC(=O)[C@@H]3CN(S(=O)(=O)c4ccc(Cl)cc4)[C@H](c4ccc(C)cc4)C[C@@H]3N2S(=O)(=O)c2ccc(C)cc2)cc1,14,/,14,2,-10,/
CCN(Cc1ccccc1)S(=O)(=O)c1ccc(C(=O)N(CCCN(C)C)c2nc3cc(C)cc(C)c3s2)cc1,100*,40,-1,40,-26,90*
